The values that follow come from PubChem BioAssay (EPA / NIEHS).

Molecules are shown by their SMILES. A structure can be active in one record and inactive in another. Calls of active or inactive are those of the source. The calls were made as follows: active = hit-call score of the fitted dose curve at least 0.9, where 1 is the maximum; inactive = score below 0.9.

Read-out in assay [1]: Monocyte Chemoattractant Protein-1 (MCP1), CCL2 (gene 6347)
The assay can be described thus: BSK_IMphg_MCP1: BioMAP Diversity Plus: IMphg Assay for Monocyte Chemoattractant Protein-1 (MCP1) Biomarker Activity (AID 2284253). The following applies: primary human endothelial cells with macrophages. In a few lines: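 ELISA readout of MCP-1 at 24 hours in IMphg co-cultures of venular endothelial cells and macrophages, normalised to DMSO; parallel cultures stained with sulforhodamine B for overt cytotoxicity.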

Read-out in assay [2]: Macrophage Inflammatory Protein-1 Alpha (MIP1a), CCL3 (gene 6348)
The assay can be described thus: BSK_IMphg_MIP1a: BioMAP Diversity Plus: IMphg Assay for Macrophage Inflammatory Protein-1 Alpha (MIP1a) Biomarker Activity (AID 2284255). The note with it: primary human endothelial cells with macrophages. In a few lines:
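MIP-1a protein levels were quantified by ELISA after 24 h treatment of human endothelial cell–macrophage co-cultures, compared with DMSO. Parallel cultures were fixed with TCA and stained with 0.1% SRB to gauge overt cytotoxicity.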

Read-out in assay [3]: Plasminogen activator inhibitor-1 (PAI1), SERPINE1 (gene 5054)
In words: BSK_MyoF_PAI1: BioMAP Diversity Plus: MyoF Assay for Plasminogen activator inhibitor-1 (PAI1) Biomarker Activity (AID 2284256).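 As to outcome: PAI-1 protein level measured by ELISA in fibroblast cultures; PAI-1 read 24 h after compound addition.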 The note with it: primary human lung fibroblasts. In a few lines:
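In this multiplexed primary-cell system, fibroblasts from human lung received compound for 24 h before ELISA detection of PAI-1; overt toxicity was checked by SRB (0.1%, TCA-fixed, 560 nm) in parallel wells.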

Read-out in assay [4]: CD69, CD69 (gene 969)
The assay can be described thus: BSK_IMphg_CD69: BioMAP Diversity Plus: IMphg Assay for CD69 Biomarker Activity (AID 2284257). The note with it: primary human endothelial cells with macrophages. In a few lines:
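Readout is ELISA for CD69 in primary human venular endothelial cell/macrophage co-culture, taken at 24 h post-dosing. SRB staining of parallel cultures gauged overt cytotoxicity; signal increase versus DMSO defined activity.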

Read-out in assay [5]: Eotaxin 3, CCL26 (gene 10344)
The assay can be described thus: BSK_BF4T_Eotaxin3: BioMAP Diversity Plus: BF4T Assay for Eotaxin 3 Biomarker Activity (AID 2284258). The note with it: primary human bronchial epithelial cells with fibroblasts. The essentials: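 ELISA measurement of Eotaxin-3 after 24 h chemical exposure in a bronchial epithelial/dermal fibroblast co-culture, with DMSO as baseline. Parallel SRB staining (0.1% SRB after 10% TCA fixation, 560 nm) flagged overt cytotoxicity.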

Read-out in assay [6]: Monocyte Chemoattractant Protein-1 (MCP1), CCL2 (gene 6347)
In words: BSK_BF4T_MCP1: BioMAP Diversity Plus: BF4T Assay for Monocyte Chemoattractant Protein-1 (MCP1) Biomarker Activity (AID 2284259). The following applies: primary human bronchial epithelial cells with fibroblasts. In a few lines:
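MCP-1 ELISA readout taken 24 h after dosing in the BF4T system (bronchial epithelial cells plus dermal fibroblasts). Parallel SRB total-protein staining flagged cytotoxicity; DMSO served as baseline, positive fitting direction.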

Read-out in assay [7]: Intercellular Adhesion Molecule 1 (ICAM1), ICAM1 (gene 3383)
In words: BSK_BF4T_ICAM1: BioMAP Diversity Plus: BF4T Assay for Intercellular Adhesion Molecule 1 (ICAM1) Biomarker Activity (AID 2284260). The following applies: primary human bronchial epithelial cells with fibroblasts. In a few lines: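 ICAM-1 levels measured by ELISA after 24 h chemical treatment of bronchial epithelial cell/dermal fibroblast co-cultures, read against DMSO baseline. Overt cytotoxicity checked in parallel cultures by sulforhodamine B staining.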

Read-out in assay [8]: Interleukin-8 (IL8), CXCL8 (gene 3576)
In words: BSK_MyoF_IL8: BioMAP Diversity Plus: MyoF Assay for Interleukin-8 (IL8) Biomarker Activity (AID 2284261). The note with it: primary human lung fibroblasts. The essentials:
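DMSO-normalised, upward-fitted IL-8 ELISA signal; human lung fibroblasts, 24 h chemical treatment.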

Read-out in assay [9]: CD90, THY1 (gene 7070)
The assay can be described thus: BSK_BF4T_CD90: BioMAP Diversity Plus: BF4T Assay for CD90 Biomarker Activity (AID 2284262). The following applies: primary human bronchial epithelial cells with fibroblasts. The essentials:
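CD90 levels by ELISA after 24 h treatment of human bronchial epithelial cell/dermal fibroblast cultures, analysed versus DMSO. Overt cytotoxicity checked in parallel cultures by sulforhodamine B staining.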

Read-out in assay [10]: Interleukin-8 (IL8), CXCL8 (gene 3576)
The assay can be described thus: BSK_KF3CT_IL8: BioMAP Diversity Plus: KF3CT Assay for Interleukin-8 (IL8) Biomarker Activity (AID 2284254). The note with it: primary human keratinocytes with fibroblasts. The essentials:
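Using parallel SRB-stained cultures to flag overt toxicity, the study quantified IL-8 by ELISA in human keratinocyte–foreskin fibroblast co-cultures 24 h after dosing, with DMSO as negative control and baseline.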

`O=S(=O)(O)C(F)(F)C(F)(F)C(F)(F)C(F)(F)C(F)(F)C(F)(F)C(F)(F)F`: the outcome in assay [1], in assay [2], in assay [3], in assay [4], in assay [5] and in assay [6] was inactive. For the same compound, the outcome in [7], in assay [8] and in assay [9] was inactive.

With `FC1CC(F)(F)C(F)(F)C1(F)F` (stereo unspecified), the outcome in assay [1], in assay [2], in assay [3], in assay [4], in [5] and in assay [7] was inactive. Moreover, the outcome in assay [8] was inactive.

On to `CCCCCCCCC(F)(F)C(F)(F)C(F)(F)C(F)(F)C(F)(F)C(F)(F)F`, for which the outcome in [1], in [10], in assay [2], in [3], in assay [4] and in assay [5] was inactive. Moreover, the outcome in assay [6], in assay [7] and in assay [8] was inactive.

`C=CC(=O)OCC(F)(F)C(F)(F)C(F)(F)C(F)(F)C(F)(F)C(F)(F)C(F)(F)F`: the outcome in [1], in assay [10], in assay [2], in assay [3], in [4] and in [5] was inactive. Moreover, the outcome in assay [7] and in assay [8] was inactive.

`CCO[Si](CCC(F)(F)C(F)(F)C(F)(F)C(F)(F)C(F)(F)C(F)(F)F)(OCC)OCC`: the outcome in assay [1], in assay [2], in assay [3], in [4], in [5] and in [6] was inactive. The outcome in [7] and in assay [8] was inactive. For the same compound, the AC50 – broadly, the concentration giving half of the maximal activity seen – in assay [4] is 0.26 µM (active).

Regarding `CC(C)(C)C(=O)CC(=O)C(F)(F)C(F)(F)C(F)(F)F`, the outcome in [1], in [10], in assay [2], in assay [3], in assay [4] and in assay [5] was inactive. Moreover, the outcome in assay [7], in [8] and in [9] was inactive. Besides, the half-maximal activity concentration (AC50) in assay [2] is 44.2 µM (active).

As to `FC(F)(F)C(F)(F)C(F)(F)C(F)(F)C(F)(F)C(F)(F)CCS`, the outcome in assay [1], in assay [10], in assay [2], in [3], in [4] and in [5] was inactive. Further, the outcome in assay [7], in assay [8] and in [9] was inactive. Moreover, the AC50 in assay [3] is 0.0795 µM (active).

On to `OCC(F)(F)C(F)(F)C(F)(F)F`, for which the outcome in [1], in assay [10], in assay [2], in assay [3], in [4] and in assay [5] was inactive. Also, the outcome in assay [6], in assay [7] and in assay [8] was inactive.

Take `O=C(O)C(F)(OC(F)(F)C(F)(OC(F)(F)C(F)(F)C(F)(F)F)C(F)(F)F)C(F)(F)F` (stereo unspecified): the result in assay [1], in [2], in assay [3], in assay [4], in assay [5] and in assay [7] was inactive. Further, the result in assay [8] was inactive.

As for `O=C(O)C(F)(F)C(F)(F)C(F)F`, the result in [1], in assay [2], in assay [3], in [4], in [5] and in assay [7] was inactive. Further, the outcome in [8] was inactive.

Regarding `Cc1ccc(S(=O)(=O)OCC(F)(F)C(F)(F)C(F)(F)C(F)(F)C(F)(F)C(F)F)cc1`, the outcome in assay [1], in [2], in assay [3], in [4], in [5] and in assay [7] was inactive. For the same compound, in assay [8], the result was inactive.

Regarding `CCCCCCCOC(=O)c1ccccc1C(=O)OCCCCCCC`, the outcome in [3] and in [8] was inactive.

For the compound `O[Si](c1ccccc1)(c1ccccc1)c1ccccc1`, the concentration at half-maximal activity (AC50) in assay [3] was 20 µM (active); in assay [8], 8.82 µM (active).

For the compound `O=P(O)(O)OCCC(F)(F)C(F)(F)C(F)(F)C(F)(F)C(F)(F)C(F)(F)F`, the result in [1], in [2], in assay [3], in assay [4], in assay [5] and in assay [7] was inactive. In addition, the result in assay [8] and in [9] was inactive.

For the compound `O=C(O)C(F)(OC(F)(F)C(F)(OC(F)(F)C(F)(OC(F)(F)C(F)(F)C(F)(F)F)C(F)(F)F)C(F)(F)F)C(F)(F)F` (stereo unspecified), the outcome in assay [1], in [2], in [3], in assay [4], in assay [5] and in assay [7] was inactive. In addition, the outcome in [8] and in [9] was inactive.

For the compound `CC(=O)Nc1ccc(N=Nc2cc(C)ccc2O)cc1`, the result in [3] and in assay [8] was inactive.

In the case of `CCCCNc1ccccc1`, the outcome in [3] and in [8] was inactive.
